In PubChem BioAssay (NCI):
“And” between values parts separate entries of the source, which are not always exact repeats. Equal entries are not always repeated. This is part of a sample that, as a whole, favours compounds with a hit. Of some 79,000 tested, about 15% had one in any assay. A number with no mark means an inactive call. The source made the active and inactive calls. Rule as the data show it: active = growth inhibition above about 70%; inactive = the rest.

Experiments:
[1] = NCI Yeast Anticancer Drug Screen. Data for the rad50 strain (AID 155);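 also: 0% = growth of vehicle-only cultures of the same strain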; conditions: S. cerevisiae rad50 strain growth inhibition, stronger effect = higher value; at 50.0 µM unless noted
Outline: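 Inhibition values express reduced yeast growth in compound-treated cultures relative to vehicle-treated controls.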

[2] = NCI Yeast Anticancer Drug Screen. Data for the mec2-1 strain (AID 157); conditions: S. cerevisiae mec2-1 strain, stronger effect = higher value; at 50.0 µM unless noted
Outline: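 Using mec2-1 yeast: add compound, measure growth, express inhibition versus vehicle-treated cultures.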

[3] = NCI Yeast Anticancer Drug Screen. Data for the sgs1 mgt1 strain (AID 161);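 also: 0% = growth of cultures given vehicle only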; conditions: S. cerevisiae sgs1 mgt1 strain, stronger effect = higher value; at 50.0 µM unless noted
Outline: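 Yeast cells carrying a defined DNA-repair defect were exposed to test compounds. Growth inhibition was measured relative to vehicle-treated controls.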

[4] = NCI Yeast Anticancer Drug Screen. Data for the cln2 rad14 strain (AID 165);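 also: 0% = growth equal to vehicle treated cultures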; conditions: S. cerevisiae cln2 rad14 strain, stronger effect = higher value; at 50.0 µM unless noted
Outline: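 Yeast strain cln2 rad14, bearing defects in cell cycle control and DNA repair, serves as the test system; values reflect growth inhibition compared with vehicle.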

[5] = NCI Yeast Anticancer Drug Screen. Data for the bub3 strain (AID 167); conditions: S. cerevisiae bub3 mutant strain, stronger effect = higher value; at 50.0 µM unless noted
Outline: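 Steps: expose the mutant yeast strain to compound; grow alongside vehicle-treated cultures; measure growth; express inhibition against the vehicle cultures.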

[6] = NCI Yeast Anticancer Drug Screen. Data for the mlh1 rad18 strain (AID 175); conditions: S. cerevisiae mlh1 rad18 strain growth inhibition, stronger effect = higher value; at 50.0 µM unless noted
Outline: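 Steps: expose repair-defective yeast to compound; measure growth; express inhibition against vehicle-treated controls.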

SMILES: CCOC(=O)CN=C1Nc2ccccc2C(=O)N2CSCC12 (stereo not given)
- growth inhibition [1]: -18%
- growth inhibition [2]: -44.7%
- growth inhibition [3]: -28.6%
- growth inhibition [4]: -16.4%
- growth inhibition [5]: -54.5%
- growth inhibition [6]: -16.8%

SMILES: C[n+]1ccc(/C=N/O)cc1
- growth inhibition [1]: -5.05%
- growth inhibition [2]: -22.4%
- growth inhibition [3]: -0.45%
- growth inhibition [4]: 2.95%
- growth inhibition [5]: 8.45%
- growth inhibition [6]: -11.2%

SMILES: Cc1cc2nc3c(C(OC4OC(CO)C(O)C(O)C4O)C(O)CO)nn(-c4ccc(F)cc4)c3nc2cc1C (stereo not given)
- growth inhibition [1]: 3.6%
- growth inhibition [2]: -6.85%
- growth inhibition [3]: -47.7%
- growth inhibition [4]: 25.6%
- growth inhibition [5]: 3.45%
- growth inhibition [6]: 1%

SMILES: CC(=O)OCC1OC(O)C(NC(=O)C(F)(F)F)C(OC(C)=O)C1OC(C)=O (stereo not given)
- growth inhibition [1]: 99.6% (active)
- growth inhibition [2]: 99.8% (active)
- growth inhibition [3]: 99.7% (active)
- growth inhibition [4]: 99% (active)
- growth inhibition [5]: 99.3% (active)
- growth inhibition [6]: 99.5% (active)

SMILES: Cn1ccnc1Sc1c([N+](=O)[O-])ncn1C
- growth inhibition [1]: 3.3%
- growth inhibition [2]: 5.95%
- growth inhibition [3]: 3.25%
- growth inhibition [4]: 29.3%
- growth inhibition [5]: 32.5%
- growth inhibition [6]: 10.4%

SMILES: O=C(OC1C2C=COC(OC3OC(CO)C(O)C(O)C3O)C2C2(CO)OC12)c1ccc(O)cc1 (stereo not given)
- growth inhibition [1]: -0.15%
- growth inhibition [2]: -6.45%
- growth inhibition [3]: 17.8%
- growth inhibition [4]: 18.6%
- growth inhibition [5]: 1.8%
- growth inhibition [6]: -11.6%

SMILES: CC(C)CCN
- growth inhibition [1]: 2.75%
- growth inhibition [2]: 8.9%
- growth inhibition [3]: -3.35%
- growth inhibition [4]: 19.1%
- growth inhibition [5]: 3.3%
- growth inhibition [6]: 30.2%

SMILES: O=C(O)/C=C\C(=O)Nc1ccc2c(c1)Cc1cc(O)ccc1-2
- growth inhibition [1]: 7.95%
- growth inhibition [2]: 30.8%
- growth inhibition [3]: 17.8%
- growth inhibition [4]: 25.7%
- growth inhibition [5]: 21.9%
- growth inhibition [6]: -0.3%

SMILES: Nc1ccc(S(=O)[O-])cc1.Nc1ccc(S(=O)[O-])cc1.[Zn+2]
- growth inhibition [1]: -19.2%
- growth inhibition [2]: -19.9%
- growth inhibition [3]: -6.15%
- growth inhibition [4]: -26.5%
- growth inhibition [5]: 1%
- growth inhibition [6]: -15.6%

SMILES: CC1C(C)(C)C23CC12C1(OCCO1)C3Br (stereo not given)
- growth inhibition [1]: -11.4%
- growth inhibition [2]: -4.4%
- growth inhibition [3]: -6.6%
- growth inhibition [4]: 14.6%
- growth inhibition [5]: 10.8%
- growth inhibition [6]: 25.4%

SMILES: COC(=O)C1CCCCCCCCCCC12SCCCS2 (stereo not given)
- growth inhibition [1]: -32.5%
- growth inhibition [2]: -11.4%
- growth inhibition [3]: -17.5%
- growth inhibition [4]: 16.2%
- growth inhibition [5]: -5.7%
- growth inhibition [6]: -30%

SMILES: COC(=O)c1cc(Cl)ccc1OCC(=O)Nc1ccccc1
- growth inhibition [1]: -6.3%
- growth inhibition [2]: -2.5%
- growth inhibition [3]: 13.4%
- growth inhibition [4]: -8.2%
- growth inhibition [5]: -6.55%
- growth inhibition [6]: -29.1%

SMILES: O=C1COC(=O)CO1
- growth inhibition [1]: -15.6%
- growth inhibition [2]: -18.9%
- growth inhibition [3]: -5.7%
- growth inhibition [4]: 34.2%
- growth inhibition [5]: 8.55%
- growth inhibition [6]: -10.7%

SMILES: C[N+]1(C)N=C([O-])N(c2ccccc2Cl)C1=O
- growth inhibition [1]: 21.4%
- growth inhibition [2]: -27.4%
- growth inhibition [3]: -6.6%
- growth inhibition [4]: -37.5%
- growth inhibition [5]: 1.15%
- growth inhibition [6]: 18.1%

SMILES: CCOC(=O)O/C(C)=C\c1ccc(Cl)cc1
- growth inhibition [1]: 2.45%
- growth inhibition [2]: -2.65%
- growth inhibition [3]: -12.4%
- growth inhibition [4]: -50.4%
- growth inhibition [5]: -34.9%
- growth inhibition [6]: 7.05%

SMILES: Cc1cc(C)c2c(c1)sc1n[nH]c(=S)n12
- growth inhibition [1]: 14.1%
- growth inhibition [2]: 6.7%
- growth inhibition [3]: 9.05%
- growth inhibition [4]: -11.4%
- growth inhibition [5]: -10.8%
- growth inhibition [6]: 3.95%

SMILES: CC1(C)SC(c2ccccc2)SC(c2ccccc2)S1 (stereo not given)
- growth inhibition [1]: 13.7%
- growth inhibition [2]: 1.4%
- growth inhibition [3]: -3.3%
- growth inhibition [4]: 3.25%
- growth inhibition [5]: -0.8%
- growth inhibition [6]: 17.4%

SMILES: CCCC1([N+](=O)[O-])c2ccccc2-c2ccc([N+](=O)[O-])cc21 (stereo not given)
- growth inhibition [1]: 20.4%
- growth inhibition [2]: 7.9%
- growth inhibition [3]: 22.4%
- growth inhibition [4]: 11%
- growth inhibition [5]: 46.1%
- growth inhibition [6]: 49.7%

SMILES: CCC1CC(C)=CCN1S(=O)(=O)c1ccc(C)cc1 (stereo not given)
- growth inhibition [1]: -12.6%
- growth inhibition [2]: -2.3%
- growth inhibition [3]: 4.4%
- growth inhibition [4]: 18.6%
- growth inhibition [5]: 12.2%
- growth inhibition [6]: 2.35%

SMILES: O=S(=O)(c1ccccn1)c1nc2ccccc2s1
- growth inhibition [1]: -1.75%
- growth inhibition [2]: 7.1%
- growth inhibition [3]: -0.45%
- growth inhibition [4]: 17.1%
- growth inhibition [5]: -2.8%
- growth inhibition [6]: 0.45%

SMILES: C1=CC(=CN2CCc3ccccc3C2)C=C1
- growth inhibition [1]: 2.55%
- growth inhibition [2]: -8.45%
- growth inhibition [3]: 3.05%
- growth inhibition [4]: -6.95%
- growth inhibition [5]: -9.2%
- growth inhibition [6]: 6.05%

SMILES: Nc1nnc2nc(C(C(=O)c3ccc(F)cc3)c3nc4nnc(N)n4[nH]c3=O)c(=O)[nH]n12
- growth inhibition [1]: 15.1%
- growth inhibition [2]: 4.15%
- growth inhibition [3]: -10.2%
- growth inhibition [4]: 8.45%
- growth inhibition [5]: 0.2%
- growth inhibition [6]: 18.8%

SMILES: CCCCN1C(=O)NC(Cc2ccccc2)C1=O (stereo not given)
- growth inhibition [1]: -13.2%
- growth inhibition [2]: -1.35%
- growth inhibition [3]: -13.2%
- growth inhibition [4]: 4.95%
- growth inhibition [5]: -1.9%
- growth inhibition [6]: -12.5%

SMILES: CN(C)c1ccc(/C=C2\C(=O)/C(=C\c3ccc(N(C)C)cc3)c3ccccc32)cc1
- growth inhibition [1]: 2.95%
- growth inhibition [2]: -4.25%
- growth inhibition [3]: -13.8%
- growth inhibition [4]: -12.5%
- growth inhibition [5]: 1.05%
- growth inhibition [6]: 2.95%

SMILES: O=C(O)CCC1=Nc2cccc3cccc(c23)NC1=O
- growth inhibition [1]: 36.2%
- growth inhibition [2]: 32.2%
- growth inhibition [3]: 7.75%
- growth inhibition [4]: -3.35%
- growth inhibition [5]: 12.9%
- growth inhibition [6]: 13.9%

SMILES: CCC1=C(c2ccc(OC)cc2)CC[C@@]2(CCNC2=O)[C@@H]1C
- growth inhibition [1]: 4.8%
- growth inhibition [2]: -0.2%
- growth inhibition [3]: -5.45%
- growth inhibition [4]: 14.3%
- growth inhibition [5]: 3.8%
- growth inhibition [6]: 8.8%

SMILES: O=CN1CCCCC1
- growth inhibition [1]: -43.1% and -15.2%
- growth inhibition [2]: -26% and -2.6%
- growth inhibition [3]: -3.05% and -5.15%
- growth inhibition [4]: 3.15% and -27.7%
- growth inhibition [5]: -18.9% and 0.45%
- growth inhibition [6]: -8.8% and 0.65%

SMILES: Cc1cc(C)c(CC(C)C)c(C)c1
- growth inhibition [1]: 1.85%
- growth inhibition [2]: 6.25%
- growth inhibition [3]: 17.4%
- growth inhibition [4]: 31.4%
- growth inhibition [5]: 2.4%
- growth inhibition [6]: -2.45%

SMILES: O=C(c1ccc(Cl)cc1)c1ccc(OCCCOc2ccc(C(=O)c3ccc(Cl)cc3)cc2Cl)c(Cl)c1
- growth inhibition [1]: 9.55%
- growth inhibition [2]: -7.95%
- growth inhibition [3]: -2.35%
- growth inhibition [4]: -46.9%
- growth inhibition [5]: -20.3%
- growth inhibition [6]: 2.15%

SMILES: O=Cc1cccc2ccc3cccc(C(=O)Cl)c3c12
- growth inhibition [1]: 20.4%
- growth inhibition [2]: 46.9%
- growth inhibition [3]: 37.8%
- growth inhibition [4]: 18%
- growth inhibition [5]: 62.5%
- growth inhibition [6]: 32.5%

SMILES: OCCc1ccc2ccccc2n1
- growth inhibition [1]: 6.05%
- growth inhibition [2]: 14.2%
- growth inhibition [3]: 10.7%
- growth inhibition [4]: 6.2%
- growth inhibition [5]: -0.8%
- growth inhibition [6]: 3.5%

SMILES: CC(Sc1nc(N)nc2nc[nH]c12)C(=O)O (stereo not given)
- growth inhibition [1]: -15.2%
- growth inhibition [2]: -3.55%
- growth inhibition [3]: -11.3%
- growth inhibition [4]: -23.6%
- growth inhibition [5]: 4.15%
- growth inhibition [6]: 11%

SMILES: O=CNCC(=O)O
- growth inhibition [1]: 15.6%
- growth inhibition [2]: -3.75%
- growth inhibition [3]: -15.5%
- growth inhibition [4]: -0.7%
- growth inhibition [5]: -2.55%
- growth inhibition [6]: 7.9%

SMILES: CC(=O)N(C(=O)CC(=O)NNCc1ccccc1Cl)c1ccc(Cl)cc1
- growth inhibition [1]: -11.4%
- growth inhibition [2]: -14.2%
- growth inhibition [3]: -19.6%
- growth inhibition [4]: -11.4%
- growth inhibition [5]: -17%
- growth inhibition [6]: 6.3%

SMILES: N#CCN(CC#N)C1CC=CCC1N(CC#N)CC#N (stereo not given)
- growth inhibition [1]: -26.2%
- growth inhibition [2]: 1%
- growth inhibition [3]: -30.2%
- growth inhibition [4]: -20.8%
- growth inhibition [5]: -21%
- growth inhibition [6]: -38.1%

SMILES: COc1cccc(C2c3cc4c(cc3OC(C)(O)C2C)OCO4)c1O (stereo not given)
- growth inhibition [1]: -4.7%
- growth inhibition [2]: -3.75%
- growth inhibition [3]: -0.25%
- growth inhibition [4]: -24.8%
- growth inhibition [5]: 1.65%
- growth inhibition [6]: -9.9%

SMILES: CCOc1ccccc1Nc1ccc(N)cc1S(=O)(=O)O
- growth inhibition [1]: 9.45%
- growth inhibition [2]: 0.85%
- growth inhibition [3]: -31.5%
- growth inhibition [4]: -6.2%
- growth inhibition [5]: 1.35%
- growth inhibition [6]: -8.05%

SMILES: O=C(c1ccc([N+](=O)[O-])cc1)N(Cc1ccccc1)Cc1ccccc1 (tested in a mixture with another compound)
- growth inhibition [1]: -7%
- growth inhibition [2]: 15.7%
- growth inhibition [3]: -12.7%
- growth inhibition [4]: -10.9%
- growth inhibition [5]: 26.8%
- growth inhibition [6]: 9.5%

SMILES: CC(CC(O)C(=O)O)CC(C)(C)C (stereo not given)
- growth inhibition [1]: -5.95%
- growth inhibition [2]: 8.7%
- growth inhibition [3]: -7.15%
- growth inhibition [4]: -7.3%
- growth inhibition [5]: 22.3%
- growth inhibition [6]: 2.6%

SMILES: CC1=C(C(=O)Nc2ccccc2)C(c2ccc(N(C)C)cc2)C(C(=O)Nc2ccccc2)=C(C)N1
- growth inhibition [1]: -13.7%
- growth inhibition [2]: 7.4%
- growth inhibition [3]: -6.3%
- growth inhibition [4]: 24.4%
- growth inhibition [5]: -6.8%
- growth inhibition [6]: 15.8%
